Structures are written as SMILES. The list shows a part of the results. Results filed as inconclusive are left out. Unmarked numbers belong to inactive results. Activity calls are given as the source filed them. The call rests on the fitted dose curve; in most records, active means well fitted inhibition curve with a large enough effect; inconclusive means small, poorly fitted or top-dose-only effect, or another doubt; inactive means no such curve, though single readings can be large or run the other way.

From PubChem BioAssay AID906 (National Center for Advancing Translational Sciences (NCATS), 2007) come the findings set out here.

The test in a line: Cell Viability - CRE-beta lactamase CHO cell - 40 hr assay. The note with it: CRE-bla CHO viability, ATP luminescence; max response: stronger effect = lower value. The text has this:
NIH Chemical Genomics Center [NCGC] NIH Molecular Libraries Screening Centers Network [MLSCN] National Institutes of Environmental Health Sciences [NIEHS] National Toxicology Program [NTP] MLSCN Grant: 1X01MH079867-01 Assay Provider: Marshall W. Nirenberg, U.S. National Heart, Lung and Blood Institute NCGC Assay Overview: We have developed a 1536-well cell-based assay for quantitative high throughput screening (qHTS) against a number of cell lines to determine in vitro cytotoxicity of small molecules. This particular assay uses CRE-bla CHO cell line from Invitrogen.
NCGC Assay Protocol Summary: The CellTiter-Glo luminescent cell viability assay (Promega) is a homogeneous method to measure the number of viable cells in culture. The end point readout of this assay is based on quantitation of intracellular ATP, an indicator of metabolic activity, using the luciferase reaction. Luciferase catalyzes the oxidation of beetle Luciferin to oxyluciferin and light in the presence of ATP. The luminescent signal is proportional to amount of ATP present. Using the CellTiter-Glo luminescent cell viability assay, the amount of cellular ATP was measured in the CRE-bla CHO cell line with complete culture medium following compound treatment for 40 hours. The assay was performed in opaque white Kalypsys 1536-well plates. In the screen, tamoxifen was used as positive control. The selected compounds were measured for their ability to cause acute toxicity in the cell line, as reflected by a decrease in intracellular ATP levels, in a concentration-dependent manner. Data were normalized to the controls for basal activity (DMSO only) and 100% inhibition (100 uM tamoxifen). AC50 values were determined from concentration-response data modeled with the standard Hill equation. NCGC Assay Protocol Summary 1. Reagent; 5 uL; 2000 CHO cells/well 2. Time; overnight; 37 °C incubation 3. Compounds; 23 nL; 5.9 nM to 46 uM 4. Controls; 23 nL; Tamoxifen 4.5 nM to 92 uM 5. Time; 40 hr; 37 °C incubation 6. Reagent; 5 uL; CellTiter Glo reagent 7. Time; 20 min; Room Temperature 8. Detection; Luminescence; Viewlux plate reader Keywords: cell viability, cytotoxicity, CHO cell line, luminescence, MLSMR, MLSCN, NIH Roadmap, qHTS, NCGC
`Cc1nn(-c2ccccc2)c2sc(C(=O)N(Cc3ccco3)C(C)C(=O)NC(C)(C)C)cc12` (stereo not given): the Potency is 12.6 µM (active).

In the case of `COc1ccc(CCNC(=O)CSc2nc(C)nc3c2oc2ccccc23)cc1OC`, the max response is -16.6%.

Regarding `CCc1nc(Nc2ccc3nccnc3c2)c2oc3ccccc3c2n1`, the max response is -16.6%.

Take `Cc1nc(SCC(=O)Nc2cc(C)on2)c2c3c(sc2n1)CCCC3`: the max response was -15.8%.

Regarding `CC1CCc2sc3nc(N4CCN(CCO)CC4)n4ncnc4c3c2C1` (stereo not given), the max response was -25.1%.
